According to PubChem BioAssay (NCI):
“And” between values parts separate entries of the source, which are not always exact repeats. Identical values can stand only once. About 83,000 compounds went through this panel and 20% of them were active in at least one assay; those are over-represented in the sample as a whole.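 Each cell line was grown in a 96-well plate and treated with one concentration of compound for 48 hours. Values below 10 were considered active.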 The source made the active and inactive calls.

These compounds were tested on MDA-MB-468 breast (assay: NCI-60 one-dose screen, 48 h (100 = growth as untreated, 0 = no growth, -100 = all killed)). Conditions: 10 µM unless noted.

Question: How did the growth turn out when `COc1cc(/C=C\c2cc(OC)c(OC)c(OC)c2)cc(N/C=C\C(=O)c2cc(OC)c(OC)c(OC)c2)c1OC` was run?
Answer: Its growth is -10.6% (active).

Question: With `Nc1cccc(CC(=O)Nc2ccc(S(=O)(=O)F)cc2)c1` as the compound, how does the growth read?
Answer: The growth was 90.2% (inactive).

Question: How did the growth turn out when `CC(=O)O[C@H]1C[C@H](O[C@H]2[C@@H](O)C[C@H](O[C@H]3[C@@H](O)C[C@H](O[C@H]4CC[C@@]5(C)C(CCC6C5C[C@@H](O)[C@]5(C)[C@@H](C7=CC(=O)OC7)CC[C@]65O)C4)O[C@@H]3C)O[C@@H]2C)O[C@H](C)[C@H]1O[C@@H]1O[C@H](CO)[C@@H](O)[C@H](O)[C@H]1O` (some centres undefined) was run?
Answer: The growth was -56.2% (active).

Question: `O=[N+]([O-])c1c(Br)sc(Br)c1[N+](=O)[O-]` was tested. Which growth did it give?
Answer: The growth was 1.55% (active).

Question: Which growth does the source give for `CC12CC(=O)C3(SC#N)C(CCC4=CC(=O)CCC43C)C1CCC2=O` (centres undefined) here?
Answer: The growth was 24.5% (inactive).

Question: How did the growth turn out when `COc1cc(C=Nc2cccc(C(=O)O)c2)ccc1N(CCCl)CCCl` was run?
Answer: Its growth is 46.6% (inactive).

Question: How did the growth turn out when `Cc1ccc(NC(=O)CBr)cc1` was run?
Answer: The growth was 98.5% (inactive).

Question: For `O=C1C=C(N2CC2)c2ccccc2C1=O`, which growth is on record?
Answer: Its growth is 24.6% (inactive).

Question: With `Cc1ccccc1NC(=NCCCN1CC1)Nc1ccccc1C` as the compound, how does the growth read?
Answer: The growth was 54.7% (inactive).

Question: How did the growth turn out when `N#CC(C#N)=Cc1cccc(F)c1` was run?
Answer: The growth was 109% (inactive).

Question: For `CC12CCC3C4CCC(=O)C=C4CCC3C1CC1CC(=O)OC12` (centres undefined), which growth is on record?
Answer: The growth was 102% (inactive).

Question: Which growth does the source give for `C[C@]12CC[C@H](O)C[C@@H]1CC[C@@H]1[C@@H]2CC[C@]2(C)OC(=O)CC[C@@H]12` here?
Answer: The growth was 106% (inactive).

Question: `NC(Cc1ccccc1)c1ccccc1` (centres undefined) was tested. Which growth did it give?
Answer: Its growth is 107% (inactive) and 105% (inactive).

Question: `Cc1c(C)c([N+](=O)[O-])c(C)c(C)c1[N+](=O)[O-]` was tested. Which growth did it give?
Answer: The growth was 95.2% (inactive).

Question: With `CCCCCCCCCCCCOc1ccc(C(=O)Oc2ccc(CSP3(=O)OCC4OC(n5cnc6c(N)ncnc65)C(F)C4OP(=O)(O)OCC4OC(n5ccc(=O)[nH]c5=O)C(F)C4O3)cc2)cc1` (centres undefined) as the compound, how does the growth read?
Answer: The growth was 108% (inactive).

Question: For `CC(=O)Nc1nc2c(s1)CC[C@@]1(C)C2=CC[C@H]2[C@@H]3CC[C@H](O)[C@@]3(C)CC[C@@H]21`, which growth is on record?
Answer: The growth was 58.2% (inactive).

Question: Which growth does the source give for `Clc1ccc(COC(Cn2ccnc2)c2ccc(Cl)cc2Cl)cc1` (centres undefined) here?
Answer: The growth was 39.7% (inactive).

Question: With `O=C(NC(Cl)=C(Cl)Cl)P(=O)(c1ccccc1)c1ccccc1` as the compound, how does the growth read?
Answer: The growth was 101% (inactive).

Question: How did the growth turn out when `CC(=O)c1cccc(S(=O)(=O)F)c1` was run?
Answer: Its growth is 93.6% (inactive).

Question: For `C[N+]12CCC34C5=CC(=O)C(=O)C=C5[N+]5(C)C(=O)CC6OCC=C(C1)C(CC32)C6C45` (centres undefined), which growth is on record?
Answer: The growth was 99.9% (inactive).

Question: With `CC(C)(N)Cc1ccccc1` as the compound, how does the growth read?
Answer: The growth was 114% (inactive).

Question: With `CCCN1C(=O)NC(=O)C(CC)(N2C(=O)c3c(F)c(F)c(F)c(F)c3C2=O)C1=O` (centres undefined) as the compound, how does the growth read?
Answer: The growth was -50.8% (active).

Question: For `CCCC[C@H](NC(=O)[C@H]1CCCN1C)C(=O)N(C)[C@H](C[C@@H](OC(C)=O)c1nc(C(=O)N[C@@H](Cc2ccccc2)C[C@H](C)C(=O)OCC)cs1)C(C)C`, which growth is on record?
Answer: The growth was 7.04% (active).

Question: With `Oc1ccc2c3c1O[C@H]1c4[nH]c5ccccc5c4C[C@@]4(O)C(C2)N(CC2CC2)CC[C@]314` as the compound, how does the growth read?
Answer: Its growth is 90.5% (inactive).

Question: For `CC[S][Hg][Cl]`, which growth is on record?
Answer: Its growth is 116% (inactive).

Question: Which growth does the source give for `O=C(O)c1cc(Cc2ccc(O)c(C(=O)O)c2)ccc1O` (tested in a mixture with another compound) here?
Answer: The growth was -46.8% (active).

Question: How did the growth turn out when `CCCC(=O)O[C@@H]1C[C@H]2C[C@@H](O[C@@H]3O[C@@H](C)[C@@H](O)[C@@H](O)[C@H]3OC)C[C@@H](C[C@@H](C)/C=C/C=C\C[C@@H]3O[C@@H](C[C@@H]3C)[C@@H](O)C[C@H]3C[C@@]1(O)C(=O)O3)O2` was run?
Answer: Its growth is -6.3% (active).

Question: With `Oc1ccc2c3c1OC1[C@@H](O)CC[C@@]4(O)[C@@H](C2)N(CC2CCC2)CC[C@]314` (some centres undefined) as the compound, how does the growth read?
Answer: The growth was 99.8% (inactive).

Question: Which growth does the source give for `CCC(CC)CC1(C)CC2(C)CCOC2OO1` (centres undefined) here?
Answer: The growth was 110% (inactive).

Question: For `Clc1ccc(COC(Cn2ccnc2)c2ccc(Cl)cc2Cl)c(Cl)c1` (centres undefined), which growth is on record?
Answer: Its growth is 33.3% (inactive).

Question: With `CC(C)COC(=O)Cc1ccccc1` as the compound, how does the growth read?
Answer: Its growth is 101% (inactive).

Question: How did the growth turn out when `O=C(C(=O)N1CCCC1)c1cn(CCCCCn2cc(C(=O)C(=O)N3CCCC3)c3ccccc32)c2ccccc12` was run?
Answer: The growth was 91% (inactive).

Question: How did the growth turn out when `ClCc1ccc2ccccc2n1` was run?
Answer: The growth was 84.1% (inactive).

Question: For `CC[C@H](C)[C@@H]([C@@H](CC(=O)N1CCC[C@H]1[C@H](OC)[C@@H](C)C(=O)N[C@H](C)[C@@H](O)c1ccccc1)OC)N(C)C(=O)[C@@H](NC(=O)[C@@H](NC)C(C)C)C(C)C`, which growth is on record?
Answer: Its growth is 37% (inactive).

Question: How did the growth turn out when `C/C=C/CC(C)C(O)[C@H](NC(=O)[C@@H]1CCCN1C(=O)C(C)(C)NC(=O)CCCCCCC)C(=O)N[C@@](C)(CC)C(=O)N[C@@H](CCC(N)=O)C(=O)N[C@H](CCC(N)=O)C(=O)NC(C)(C)C(=O)NC(C)(C)C(=O)N[C@@H](CCC(N)=O)C(=O)N[C@H](CC(C)C)C(=O)N[C@H](CO)CC(C)C` (some centres undefined) was run?
Answer: The growth was 106% (inactive) and -55.5% (active).

Question: With `C=CC[Se]C(=O)c1ccccc1OC(C)=O` as the compound, how does the growth read?
Answer: The growth was -16.6% (active).

Question: How did the growth turn out when `COc1cccc2c1c(C(=O)c1ccco1)cn2Cc1ccc(F)cc1` was run?
Answer: Its growth is 103% (inactive).

Question: For `COc1ccc(C2=N[C@@H](Cc3ccccc3)C(=O)Nc3ccsc32)cc1`, which growth is on record?
Answer: Its growth is 8.23% (active).

Question: Which growth does the source give for `CO[C@@H]([CH2][Hg][S]C#N)[C@@H]([CH2][Hg][S]C#N)OC` here?
Answer: The growth was 98.3% (inactive).
